PubChem BioAssay (EPA / NIEHS)
Inconclusive results are not listed. The source made the active and inactive calls. Rule for the calls: active = hit-call score of the fitted dose curve at least 0.9, where 1 is the maximum; inconclusive = response in the unintended direction; inactive = score below 0.9.

Assay: Tanguay_ZF_120hpf_SWIM_legacy: (Legacy) Oregon State University Tanguay Lab 120 Hour Post-fertilization zebrafish Assay for Swim Bladder Malformation (AID 2283654);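 note: swim bladder malformation in each larva scored yes or no under brightfield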
Method in brief: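 Embryos lacking chorions were exposed individually and statically to test chemical from 6 to 120 hpf at 28C, with 0.64% DMSO as vehicle. At 120 hpf, swim bladder malformation was recorded as present or absent by brightfield microscopy.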
With CCCCOC(=O)CCCCCCCCC(=O)OCCCC the outcome was “inactive”.
For CCCCCCCCCCCCCCCCCC(=O)O, the outcome was “inactive”.
With CC=Cc1ccc(O)c(OC)c1 the outcome was “inactive”.

Assay: Tanguay_ZF_120hpf_TRUN_legacy: (Legacy) Oregon State University Tanguay Lab 120 Hour Post-fertilization zebrafish Assay for Truncated Body (AID 2283655)
Method in brief: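 Whole-embryo zebrafish screen: dechorionated 5D embryos, static exposure 6–120 hpf, 28C, sealed foil-covered plates, 0.64% DMSO. Binary truncation call; gain of signal versus DMSO baseline.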
For Cc1ccc(C)c(O)c1C, the outcome was “inactive”.
With NCC1(Cc2noc(=O)[nH]2)CCCCC1 the outcome was “inactive”.
In the case of NS(=O)(=O)c1cc2c(cc1Cl)NCNS2(=O)=O, the outcome is reported as “inactive”.
In the case of Oc1ccc2ccccc2c1N=Nc1ccccc1, the outcome is reported as “inactive”.
In the case of Nc1ccccc1N, the AC50 is reported as 10.9 µM (active).
In the case of CN[C@H]1CC[C@@H](c2ccc(Cl)c(Cl)c2)c2ccc(S(N)(=O)=O)cc21, the outcome is reported as “inactive”.
In the case of CC1=C(/C=C/C(C)=C/C=C/C(C)=C/CO)C(C)(C)CCC1, the outcome is reported as “inactive”.
With CC1(C)NC(=O)NC1=O the outcome was “inactive”.
For Nc1ccc2c(c1)C(=O)c1ccccc1C2=O, the outcome was “inactive”.
In the case of NC(=O)Cn1c(=O)cc(CCN2CCN(c3nccc4sccc34)CC2)c2ccc(F)cc21, the outcome is reported as “inactive”.
In the case of CCCCCCCCCCCC(=O)OC, the outcome is reported as “inactive”.
With Cc1ccc(N(C)C)cc1 the outcome was “inactive”.
With Cc1c(C(=O)O)c(O)cc2c1C(=O)c1c(O)c([C@@H]3O[C@H](CO)[C@@H](O)[C@H](O)[C@H]3O)c(O)c(O)c1C2=O the outcome was “inactive”.
For CNC(=O)[C@H]1O[C@@H](n2cnc3c(NCc4cc(Cl)ccc4OCc4cc(C)no4)ncnc32)[C@H](O)[C@@H]1N, the outcome was “inactive”.

Assay: Tanguay_ZF_120hpf_NC_legacy: (Legacy) Oregon State University Tanguay Lab 120 Hour Post-fertilization zebrafish Assay for Notochord and Tail Malformation (AID 2283656)
Method in brief: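 Dechorionated 5D zebrafish, 1/well from 6 hpf; static exposure to 120 hpf, 28C, sealed, dark; final DMSO 0.64% v/v. NC scored binary (present/absent); dead embryos not scored. Fit vs DMSO baseline, gain direction.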
In the case of CNCc1cc(F)ccc1Oc1ccc(Cl)c(Cl)c1, the outcome is reported as “inactive”.
In the case of NCC1(Cc2noc(=O)[nH]2)CCCCC1, the outcome is reported as “inactive”.
With Nc1ccc(S(=O)(=O)c2ccc(N)cc2)cc1 the outcome was “inactive”.
For Cc1cccc(C)c1O, the outcome was “inactive”.
In the case of CN[C@H]1CC[C@@H](c2ccc(Cl)c(Cl)c2)c2ccc(S(N)(=O)=O)cc21, the outcome is reported as “inactive”.
In the case of CC1=C(/C=C/C(C)=C/C=C/C(C)=C/CO)C(C)(C)CCC1, the outcome is reported as “inactive”.
With CC(CO)OC(C)CO (stereo unspecified) (tested in a mixture with another compound) the outcome was “inactive”.
In the case of Nc1ccc2c(c1)C(=O)c1ccccc1C2=O, the outcome is reported as “inactive”.
In the case of C=CCOC(=O)c1ccccc1C(=O)OCC=C, the outcome is reported as “inactive”.
With CCCCCCCCCCCC(=O)OC the outcome was “inactive”.
For C[C@]12C=CC(=O)C=C1CC[C@@H]1[C@@H]2C(=O)C[C@@]2(C)[C@H]1CC[C@]2(O)C(=O)CO, the outcome was “inactive”.
In the case of Cc1ccc(N(C)C)cc1, the outcome is reported as “inactive”.
With Cc1c(C(=O)O)c(O)cc2c1C(=O)c1c(O)c([C@@H]3O[C@H](CO)[C@@H](O)[C@H](O)[C@H]3O)c(O)c(O)c1C2=O the outcome was “inactive”.
In the case of CC=Cc1ccc(O)c(OC)c1, the outcome is reported as “inactive”.
